This is an account of results in PubChem BioAssay (NCATS).

Records with an inconclusive call do not appear. A number with no mark means an inactive call. Calls of active or inactive are those of the source. Calls follow the shape of the dose curve; as a rule, active = well fitted curve in the direction sought with a large enough effect; inconclusive = small, poorly fitted or top-dose-only effect, or another doubt; inactive = no such curve, though single readings can be large; an effect the other way counts as inactive or inconclusive. Bridge positions count the residues as written; N and C are the ends. Square brackets hold non-standard residues; d marks the D form. Peptide text beside a SMILES is read from it. NMeY = CN[CH](Cc1ccc(O)cc1)C(=O)O

Test [1] has as its target Cellular tumor antigen p53 (Homo sapiens) (UniProt P04637). The experiment in a line: Primary qHTS for small molecule compounds that upregulate eGFP-tagged delta133p53alpha (in N-terminal) cells. (AID 2060322). Also: nearly all actives have a fitted effect of over 75% in size. Also: potency is read from the fitted curve at half-maximal effect.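 As to activation: series mostly up to about 56 µM; 0% = DMSO vehicle and 100% = reference activator.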 Conditions: NCI-H358 eGFP-delta133p53alpha fluorescence, 24 h; activation: stronger effect = higher value. In outline: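 NCI-H358 cells pre-induced 24 h with 10 ng/ml doxycycline to express N-terminal eGFP-delta133p53alpha, then dosed 24 h at 37C without doxycycline; fixed, Hoechst-stained, GFP intensity by laser scanning cytometry, normalized to DMSO (0%) and 57.5 uM 5-azacytidine (100%).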
(In qHTS, concentration-response curves come from the screen itself.)

The target of test [2] is Aldehyde dehydrogenase, mitochondrial (Homo sapiens) (UniProt P05091). The experiment in a line: qHTS for Inhibitors of the Aldehyde Dehydrogenase Family (ALDH2) Primary screen (AID 2061308).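 Also: plate controls were vehicle for no effect and reference inhibitor for full effect; nearly all actives have a fitted effect of over 55% in size.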
The target in test [3] is Retinaldehyde dehydrogenase 3 (Homo sapiens) (UniProt P47895). The experiment in a line: qHTS for Inhibitors of the Aldehyde Dehydrogenase Family (ALDH1A3) Primary screen (AID 2061315).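 Also: plate controls were DMSO vehicle for no effect and reference inhibitor for full effect.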

Chain of Cellular tumor antigen p53 (Homo sapiens) (P04637 whole entry, looked up): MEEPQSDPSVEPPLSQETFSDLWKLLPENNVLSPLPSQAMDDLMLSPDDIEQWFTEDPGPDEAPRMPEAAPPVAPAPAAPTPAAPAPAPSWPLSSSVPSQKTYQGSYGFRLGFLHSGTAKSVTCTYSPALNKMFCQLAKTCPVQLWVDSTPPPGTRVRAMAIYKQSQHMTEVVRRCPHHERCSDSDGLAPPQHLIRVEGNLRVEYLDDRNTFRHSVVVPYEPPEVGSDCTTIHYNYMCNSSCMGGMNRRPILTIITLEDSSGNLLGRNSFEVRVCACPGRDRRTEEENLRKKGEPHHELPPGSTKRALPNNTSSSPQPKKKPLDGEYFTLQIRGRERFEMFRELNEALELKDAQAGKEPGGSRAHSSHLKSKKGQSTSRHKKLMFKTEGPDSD

For the molecule `CC(CC12CCCN1C(=O)C1CCCN1C2=O)OC(N)=O` (stereo not given), the activation in test [1] was -18.3%. Further, the Potency result in test [2] and in test [3] was “inactive” throughout.

`CCOC(=O)C1(CCOc2ccccc2)CCN(Cc2ccc(O)c(Cl)c2)CC1`: in test [1], the activation was 3.67%. Moreover, the Potency entry in test [2] and in test [3] was “inactive” throughout.

With `CC1(CO)CCCC2(C)C1C(OC(=O)c1ccccc1)CC1C(=O)OCC12O` (stereo not given), in test [1], the activation was -20.6%. Moreover, the Potency result in test [2] and in test [3] was “inactive” each time.

Consider `C/C1=C\CC[C@H](C)CCO[C@@H]2O[C@H](CO[C@@H]3OC[C@](O)(COC1=O)[C@H]3O)[C@@H](O)[C@H](O)[C@H]2O`, for which the activation in test [1] was 18.8%. The Potency result in test [2] and in test [3] was “inactive” in each case.

Regarding `CC1CCC2(C(=O)O)CCC3(C)C(=CCC4C5(C)CCC(OC(=O)/C=C/c6ccccc6)C(C)(C)C5CCC43C)C2C1C` (stereo not given), the activation in test [1] is -8.4%. Further, the Potency result in test [2] and in test [3] was “inactive” throughout.

Take `C=C1[C@@H]2[C@H]3OC(=O)C(=C)[C@@H]3CC[C@@](C)(O)[C@@H]2C[C@@H]1O[C@@H]1O[C@H](CO)[C@@H](O)[C@H](O)[C@H]1O`: the activation in test [1] is 15.2%. For the same molecule, the Potency result in test [2] and in test [3] was “inactive” in each case.

For `CC(C)c1nc(N(C)S(C)(=O)=O)nc(-c2ccc(F)cc2)c1/C=C/[C@@H](O)C[C@@H](O)CC(=O)O`, the activation in test [1] is -19%. In addition, the Potency result in test [2] and in test [3] was “inactive” in each case.

As for `CCNc1nc(Nc2cc(F)c(C(=O)N3CCOCC3)cc2OC)ncc1C(F)(F)F`, the activation in test [1] is 10.7%. The Potency entry in test [2] and in test [3] was “inactive” in each case.

As for `C[C@]12CCC[C@](C)(C(=O)O)C1CCC13C=C(CO)C(CCC12)C3` (stereo not given in full), the activation in test [1] is -24.4%. The Potency entry in test [2] and in test [3] was “inactive” each time.

Turning to `C[C@@H]1O[C@@H](O[C@H]2[C@H](O)[C@@H](O)[C@H](O[C@H]3[C@H](O[C@H]4CC[C@@]5(C)C(=CC[C@@H]6C5CC[C@]5(C)[C@@H]7[C@H](C[C@@H]65)O[C@]5(CC[C@@](C)(CO[C@@H]6O[C@H](CO)[C@@H](O)[C@H](O)[C@H]6O)O5)[C@H]7C)C4)O[C@H](CO)[C@@H](O)[C@@H]3O)O[C@@H]2CO)[C@H](O)[C@H](O)[C@H]1O` (stereo not given in full), the Potency in test [1] was 3.6 µM (active). Also, the Potency result in test [2] and in test [3] was “inactive” each time.

With `COC(=O)C1=COC(OC2OC(CO)C(O)C(O)C2O)C2C(COC(=O)/C=C/c3ccc(O)cc3)C(O)C(O)C12` (stereo not given), the activation in test [1] was -6.87%. Also, the Potency result in test [2] and in test [3] was “inactive” each time.

For the molecule `CC(O)(CC(=O)O)CC(=O)O[C@@H]1[C@@H](O)[C@H](OCCc2ccccc2)O[C@H](CO)[C@H]1O` (stereo not given in full), the activation in test [1] was 3.82%. Moreover, the Potency entry in test [2] and in test [3] was “inactive” each time.

In the case of `CCC(C)C1NC(=O)C2CCCN2C(=O)C(NC(C)=O)C(C)OC(=O)C(Cc2ccc(OC)cc2)N(C)C(=O)C2CCCN2C(=O)C(C(C)C)NC1=O` (stereo not given) (Ac-TPIVP[NMeY](Me); ester 1-C; configuration not given here), the activation in test [1] was 15.3%. The Potency result in test [2] and in test [3] was “inactive” in each case.

Regarding `CNS(=O)(=O)c1ccccc1Nc1nc(Nc2ccc(N3CCN(C)CC3)cc2OC)ncc1Cl`, the Potency in test [1] is 21.3 µM (active). The Potency result in test [2] and in test [3] was “inactive” throughout.

On to `Cn1nccc1-c1ccccc1Oc1ccc(S(=O)(=O)Nc2nccs2)cc1C#N`, for which, in test [1], the activation is 3.67%. In addition, the Potency entry in test [2] and in test [3] was “inactive” in each case.

In the case of `Cc1ccccc1CN1C2=NCCN2C(=O)C2=C1CCN(Cc1ccccc1)C2`, the activation in test [1] was 29%. Besides, the Potency entry in test [2] and in test [3] was “inactive” each time.

In the case of `C=C[C@](C)(O)CC[C@H]1C(C)=CC(=O)[C@H]2C(C)(C)CCC[C@]12C`, the activation in test [1] was 3.57%. For the same molecule, the Potency result in test [2] and in test [3] was “inactive” each time.

`COc1ccc([C@H]2OC[C@H]3[C@@H]2CO[C@@H]3c2ccc(O[C@@H]3O[C@H](CO)C(O)[C@H](O)[C@H]3O)c(OC)c2)cc1OC` (stereo not given in full): in test [1], the activation is -1.79%. Moreover, the Potency result in test [2] and in test [3] was “inactive” in each case.

`O=C1NC(Cc2ccccc2)C(=O)N2CCCC12` (stereo not given): the activation in test [1] is -16.8%. Moreover, the Potency result in test [2] and in test [3] was “inactive” each time.

Turning to `COc1c2cc(c(O)c1OC)-c1cc(ccc1O)CCC(O)CCCC2` (stereo not given), in test [1], the activation is 11.5%. The Potency entry in test [2] and in test [3] was “inactive” in each case.

In the case of `CC(C)(O)c1ccc2c(c1)C(O)C[C@H]1[C@](C)(C(=O)O)CCC[C@]21C` (stereo not given in full), the activation in test [1] is 3.57%. In addition, the Potency result in test [2] and in test [3] was “inactive” throughout.

For `CN[C@H](CC(C)C)C(=O)N[C@H]1C(=O)N[C@@H](CC(N)=O)C(=O)N[C@H]2C(=O)N[C@H]3C(=O)N[C@H](C(=O)N[C@H](C(=O)O)c4cc(O)cc(O)c4-c4cc3ccc4O)[C@H](O[C@H]3C[C@](C)(N)[C@@H](O)[C@H](C)O3)c3ccc(c(Cl)c3)Oc3cc2cc(c3O[C@@H]2O[C@H](CO)[C@@H](O)[C@H](O)[C@H]2O[C@H]2C[C@](C)(NCc3ccc(-c4ccc(Cl)cc4)cc3)[C@@H](O)[C@H](C)O2)Oc2ccc(cc2Cl)[C@H]1O`, the activation in test [1] is 27%. Also, the Potency entry in test [2] and in test [3] was “inactive” throughout.

On to `CC(=O)O[C@@H]1CC2C(/C=C(\C)C(=O)[C@@]3(O)C[C@@H](C)[C@H](OC(=O)c4ccccc4)C3/C=C/1C)C2(C)C` (stereo not given in full), for which, in test [1], the activation was -10.7%. In addition, the Potency entry in test [2] and in test [3] was “inactive” throughout.

Turning to `CC/C=C/CC1=C(CCCCCCCC(=O)O)CCC1=O`, the activation in test [1] is -17.9%. Besides, the Potency result in test [2] and in test [3] was “inactive” each time.

Take `CCn1cc(C2=NOC(C(=O)Nc3c(C)n(C)n(-c4ccccc4)c3=O)C2)c(C)n1` (stereo not given): the activation in test [1] is 9%. Besides, the Potency entry in test [2] and in test [3] was “inactive” throughout.
